Measurements reported in PubChem BioAssay (NCATS).
Inconclusive results are not listed. Active and inactive are the calls of the source. The call rests on the fitted dose curve.

How the values were obtained:
[1] = Primary qHTS for inhibitors of SARS-S pseudo-typed particle cell entry (AID 1479145); further: nearly all actives have a fitted effect of over 45% in size; on activity change, negative = inhibition: series mostly up to about 57 µM
[2] = Primary qHTS for Huh7 cytotoxicity: counterscreen for inhibitors of MERS-S pseudotyped particle cell entry (AID 1479147)
[3] = Primary qHTS for inhibitors of MERS-S pseudo-typed particle cell entry (AID 1479149); further: nearly all actives have a fitted effect of over 60% in size; on activity change, negative = inhibition: series mostly up to about 57 µM
[4] = Primary qHTS for Vero E6 cytotoxicity: counterscreen for inhibitors of SARS-S pseudo-typed particle cell entry (AID 1479150)
[5] = Cytotoxicity counterscreen for inhibitors of SARS-CoV-2 cell entry (AID 1645845); further: nearly all actives have a fitted effect of over 50% in size
Procedure, shortened: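 ATP-content luminescence (ATPLite 1step, 15 min RT) read after 48 h compound exposure of Expi293F cells stably expressing human ACE2; normalized to cells-only wells and media-only wells.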
On the % scale 0 is the no-effect control and ±100 the full control effect.

O=c1[nH]cnc2c1ncn2[C@H]1CC[C@@H](CO)O1
inactive: Potency [1] | Potency [2] | Potency [3] | Potency [4] | Potency [5]

C[C@@H](O)[C@H]1C(=O)N2C(C(=O)O)=C(S[C@@H]3CN[C@H](CNS(N)(=O)=O)C3)[C@H](C)[C@H]12
inactive: Potency [1] | Potency [2] | Potency [3] | Potency [4] | Potency [5]

CC1Cc2ccccc2N1NC(=O)c1ccc(Cl)c(S(N)(=O)=O)c1 (stereo not given)
inactive: Potency [1] | Potency [2] | Potency [3] | Potency [4] | Potency [5]

CCCCNC(=O)NS(=O)(=O)c1ccc(C)cc1
inactive: Potency [1] | Potency [2] | Potency [3] | Potency [4] | Potency [5]

Nc1cc(-c2ccncc2)c[nH]c1=O
inactive: Potency [1] | Potency [2] | Potency [3] | Potency [4] | Potency [5]

CCOc1ccc2ccccc2c1C(=O)N[C@@H]1C(=O)N2[C@@H]1SC(C)(C)[C@@H]2C(=O)O
inactive: Potency [1] | Potency [2] | Potency [3] | Potency [4] | Potency [5]

C[C@](N)(Cc1ccc(O)c(O)c1)C(=O)O
inactive: Potency [1] | Potency [2] | Potency [3] | Potency [4] | Potency [5]

O[C@@H]1CO[C@H]2[C@@H]1OC[C@@H]2O
inactive: Potency [1] | Potency [2] | Potency [3] | Potency [4] | Potency [5]

O=P(O)(O)C(O)(Cc1cccnc1)P(=O)(O)O
inactive: Potency [1] | Potency [2] | Potency [3] | Potency [4] | Potency [5]

NC(=O)NO
inactive: Potency [1] | Potency [2] | Potency [3] | Potency [4] | Potency [5]

CN(CCOc1ccc(CC2SC(=O)NC2=O)cc1)c1ccccn1 (stereo not given)
inactive: Potency [1] | Potency [2] | Potency [3] | Potency [4] | Potency [5]

CC(C)NCC(O)COc1cccc2[nH]ccc12 (stereo not given)
inactive: Potency [1] | Potency [2] | Potency [3] | Potency [4] | Potency [5]

Cc1ccc2c(n1)Oc1ccc(C(C)C(=O)OCC(=O)N(C)C)cc1C2 (stereo not given)
inactive: Potency [1] | Potency [2] | Potency [3] | Potency [4] | Potency [5]

Cn1cc[nH]c1=S
inactive: Potency [1] | Potency [2] | Potency [3] | Potency [4] | Potency [5]

COCCCOc1cc(C[C@@H](C[C@H](N)[C@@H](O)C[C@H](C(=O)NCC(C)(C)C(N)=O)C(C)C)C(C)C)ccc1OC
inactive: Potency [1] | Potency [2] | Potency [3] | Potency [4] | Potency [5]

CC[C@@]1(c2ccccc2)NC(=O)N(C)C1=O
inactive: Potency [1] | Potency [2] | Potency [3] | Potency [4] | Potency [5]

CN1C(CCl)Nc2cc(Cl)c(S(N)(=O)=O)cc2S1(=O)=O (stereo not given)
inactive: Potency [1] | Potency [2] | Potency [3] | Potency [4] | Potency [5]

Cc1ccc(S(=O)(=O)NC(=O)NN2CCCCCC2)cc1
inactive: Potency [1] | Potency [2] | Potency [3] | Potency [4] | Potency [5]

NNCCc1ccccc1
inactive: Potency [1] | Potency [2] | Potency [3] | Potency [4] | Potency [5]

N[C@@H](C(=O)N[C@@H]1C(=O)N2C(C(=O)O)=C(Cl)CS[C@H]12)c1ccccc1
inactive: activity change, negative = inhibition [1] -16.1% [at 11.4 µM] | outcome [2] inactive [at 11.4 µM] | outcome [3] inactive [at 11.4 µM] | outcome [4] inactive [at 11.4 µM] | outcome [5] inactive [at 11.3 µM]

Cc1ncc([N+](=O)[O-])n1CCO
inactive: Potency [1] | Potency [2] | Potency [3] | Potency [4] | Potency [5]

CO/N=C1\CN(c2nc3c(cc2F)c(=O)c(C(=O)O)cn3C2CC2)CC1CN (stereo not given)
inactive: Potency [1] | Potency [2] | Potency [3] | Potency [4] | Potency [5]

Nc1nc2c(ncn2COC(CO)CO)c(=O)[nH]1
inactive: Potency [1] | Potency [2] | Potency [3] | Potency [4] | Potency [5]

O=C(O)CCNC(=O)c1ccc(N=Nc2ccc(O)c(C(=O)O)c2)cc1
inactive: Potency [1] | Potency [2] | Potency [3] | Potency [4] | Potency [5]

c1cnc2cc3c(cc2n1)C1CNCC3C1
inactive: Potency [1] | Potency [2] | Potency [3] | Potency [4] | Potency [5]

Cc1[nH]c(=O)c(C#N)cc1-c1ccncc1
inactive: Potency [1] | Potency [2] | Potency [3] | Potency [4] | Potency [5]

COc1cc2c(cc1OC)[C@@H]1CC(=O)[C@@H](CC(C)C)CN1CC2
inactive: Potency [1] | Potency [2] | Potency [3] | Potency [4] | Potency [5]

O=C(O)P(=O)(O)O
inactive: Potency [1] | Potency [2] | Potency [3] | Potency [4] | Potency [5]

CC(C)(C)NC(=O)[C@@H]1CN(Cc2cccnc2)CCN1C[C@@H](O)C[C@@H](Cc1ccccc1)C(=O)N[C@H]1c2ccccc2C[C@H]1O
inactive: Potency [1] | Potency [2] | Potency [3] | Potency [4] | Potency [5]

Oc1cn2c(n1)Nc1ccc(Cl)c(Cl)c1C2
inactive: Potency [1] | Potency [2] | Potency [3] | Potency [4] | Potency [5]

CCCCC1=NC2(CCCC2)C(=O)N1Cc1ccc(-c2ccccc2-c2nn[nH]n2)cc1
inactive: Potency [1] | Potency [2] | Potency [3] | Potency [4] | Potency [5]
